The values that follow come from PubChem BioAssay (EPA / NIEHS).

Broadly, the AC50 is the midpoint of the concentration-response curve, whichever way the signal moves.

Structures are written as SMILES. Activity calls are given as the source filed them. The calls were made as follows: active = hit-call score of the fitted dose curve at least 0.9, where 1 is the maximum; inactive = score below 0.9.

Assay [1] is described as follows: ATG_GRE_CIS: Attagene CIS-FACTORIAL HepG2 Assay for human Glucocorticoid Response Elements (GRE) (AID 2282947). The note with it: HepG2 GRE cis-reporter, Attagene multiplex mRNA; actives raise or lower the signal. The procedure, abridged:
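Reporter transcripts read by RT-PCR with capillary electrophoresis fluorescence after a 24 h chemical exposure of HepG2 cells transiently transfected with multiple cis-element reporter units. Gain or loss fitted against DMSO.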

A short description of assay [2]: ATG_ISRE_CIS: Attagene CIS-FACTORIAL HepG2 Assay for human Interferon Regulatory Factor 1 (IRF1) binding to an Interferon-Stimulated Response Element (ISRE) (AID 2282948). The settings on record: HepG2 ISRE cis-reporter (Attagene), mRNA transcription readout; actives raise or lower the signal. The procedure, abridged:
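Endogenous transcription factor activity read as reporter transcript abundance via RT-PCR and capillary electrophoresis. HepG2 cells transiently transfected, 24 h chemical exposure. Gain or loss fitted against DMSO baseline.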

Assay [3] in a line: ATG_M_32_CIS: Attagene CIS-FACTORIAL HepG2 Assay for M32 Transcription Factor (Internal Marker) (AID 2282949).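 Also: background control marker of the multiplexed CIS panel rather than a real target.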 The settings on record: HepG2 Attagene cis-factorial M32 reporter, mRNA; actives raise or lower the signal. The procedure, abridged:
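HepG2 human liver cells transiently transfected with cis-promoter-driven multiple reporter transcription units, dosed 24 h. Reporter mRNA quantified by RT-PCR, FAM-labelled primer extension, HpaI digest and capillary electrophoresis; bidirectional fit versus DMSO baseline.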

Assay [4] in a line: ATG_M_06_CIS: Attagene CIS-FACTORIAL HepG2 Assay for M06 Transcription Factor (Internal Marker) (AID 2282950). The settings on record: HepG2 Attagene CIS-FACTORIAL M06 internal marker reporter; actives raise or lower the signal. The procedure, abridged:
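Serves as a background control readout. Transfected HepG2 exposed to compounds for 24 h, then reporter transcripts quantified by fluorescent RT-PCR and capillary electrophoresis. Both directions fitted against DMSO baseline.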

Assay [5] concerns the target Hypoxia-inducible factor 1-alpha (Homo sapiens) (UniProt Q16665). Nature of the assay: ATG_HIF1a_CIS: Attagene CIS-FACTORIAL HepG2 Assay for human Hypoxia Inducible Factor 1 (HIF1A) (AID 2282951). The note with it: HepG2 Attagene cis-factorial HIF1a reporter transcription; actives raise or lower the signal. In outline:
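Measures endogenous transcription-factor activity through cis-regulated reporter mRNA in HepG2. Cells dosed 24 h; transcripts quantified by RT-PCR with 6-FAM-labelled products separated by capillary electrophoresis; DMSO serves as negative control.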

Assay [6] addresses Hepatocyte nuclear factor 6 (Homo sapiens) (UniProt Q9UBC0). Kind of assay: ATG_HNF6_CIS: Attagene CIS-FACTORIAL HepG2 Assay for human Hepatocyte Nuclear Factor 6 (HNF6) (AID 2282952). The note with it: HepG2 Attagene cis-factorial HNF6 reporter transcription; actives raise or lower the signal. In outline:
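First, HepG2 cells were transfected with the multiplexed cis reporter library and dosed with chemical for 24 h. Next, RNA was reverse-transcribed, PCR-amplified and fluorescently labelled. Finally, HpaI-digested fragments were read by capillary electrophoresis.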

Assay [7] addresses Heat shock factor protein 1 (Homo sapiens) (UniProt Q00613). Kind of assay: ATG_HSE_CIS: Attagene CIS-FACTORIAL HepG2 Assay for human Heat Shock Transcription Factor 1 (HSE) (AID 2282953). The note with it: HepG2 HSE cis-reporter, Attagene RNA transcription; actives raise or lower the signal. The procedure, abridged: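 Endogenous transcription factor activity in transiently transfected HepG2, read as reporter mRNA by RT-PCR with fluorescent capillary electrophoresis after 24 h. Gain or loss of signal fitted versus DMSO baseline.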

Assay [8] is described as follows: ATG_MRE_CIS: Attagene CIS-FACTORIAL HepG2 Assay for human Metal Responsive Element (MRE) (AID 2282954). The settings on record: HepG2 MRE cis-reporter transcription, Attagene multiplex; actives raise or lower the signal. The procedure, abridged: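 Endogenous MRE-dependent transcription read as reporter mRNA in transiently transfected human HepG2 cells at 24 h. RNA reverse-transcribed, PCR-amplified, labelled and resolved by capillary electrophoresis; gain or loss relative to DMSO.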

For assay [9], the target named is Paired box protein Pax-6 (Homo sapiens) (UniProt P26367). Nature of the assay: ATG_Pax6_CIS: Attagene CIS-FACTORIAL HepG2 Assay for human Paired Box 6 (PAX6) (AID 2282956). The note with it: HepG2 CIS-FACTORIAL PAX6 reporter transcription, RNA readout; actives raise or lower the signal. The procedure, abridged:
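Read-out is reporter transcript level, measured by RT-PCR with fluorescent primer extension and capillary electrophoresis after 24 h dosing of transfected HepG2 cells. Activity in either direction fitted relative to DMSO control.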

Assay [10] is described as follows: ATG_PXRE_CIS: Attagene CIS-FACTORIAL HepG2 Assay for human Pregnane X Receptor Element (PXRE) (AID 2282957). The note with it: HepG2 Attagene CIS-FACTORIAL PXRE reporter, mRNA; actives raise or lower the signal. In outline: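 After a 24 h chemical incubation, total RNA from transfected HepG2 cells was reverse-transcribed and reporter cDNA amplified, FAM-labeled, HpaI-digested and sized by capillary electrophoresis. DMSO served as baseline for bidirectional curve fitting.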

A short description of assay [11]: ATG_PPRE_CIS: Attagene CIS-FACTORIAL HepG2 Assay for human Peroxisome Proliferator-activated Response Element (PPRE) (AID 2282958). The note with it: HepG2 PPRE cis-element reporter, Attagene transcription factor profiling; actives raise or lower the signal. The procedure, abridged: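 Cells are first transfected transiently with the multiplexed reporter library, then dosed for 24 h. Total RNA is reverse-transcribed, amplified, fluorescently end-labeled and HpaI-cut before capillary electrophoresis; activity is fitted bidirectionally against DMSO controls.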

Assay [12] is described as follows: ATG_RORE_CIS: Attagene CIS-FACTORIAL HepG2 Assay for human RAR-related Orphan Receptor Element (RORE) (AID 2282959). The settings on record: HepG2 Attagene cis-factorial RORE reporter, mRNA; actives raise or lower the signal. In outline:
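Cells were HepG2 carrying transfected cis-regulated reporter constructs, dosed for 24 hours. Total RNA was reverse-transcribed and reporter cDNA amplified, fluorescently labeled and sized by capillary electrophoresis. Activity was fitted bidirectionally relative to DMSO.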

Assay [13] is described as follows: ATG_Sox_CIS: Attagene CIS-FACTORIAL HepG2 Assay for human SRY-box transcription factor (SOX) (AID 2282960). The settings on record: HepG2 Attagene cis-factorial SOX reporter, mRNA; actives raise or lower the signal. In outline: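 Transient MRTU transfection of HepG2; 24 h compound incubation; TriZol RNA, oligo(dT) RT, PCR, 6-FAM primer extension, HpaI cut, CE. Bidirectional fit, DMSO = baseline.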

In assay [14] the target is Transcription factor Sp1 (Homo sapiens) (UniProt P08047). Kind of assay: ATG_Sp1_CIS: Attagene CIS-FACTORIAL HepG2 Assay for human Specificity Protein 1 (Sp1) (AID 2282961). The note with it: HepG2 Sp1 cis-reporter transcription, actives raise or lower the signal. In outline: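 Endogenous Sp1 activity was gauged in human liver HepG2 cells bearing transfected reporter units under a cis-regulating promoter. After 24 h dosing, reporter mRNA was quantified by RT-PCR with capillary electrophoresis, and activity fitted bidirectionally versus DMSO.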

Assay [15] can be described thus: ATG_SREBP_CIS: Attagene CIS-FACTORIAL HepG2 Assay for human Sterol Regulatory Element Binding (SREBP) (AID 2282962). The settings on record: HepG2 Attagene cis-factorial SREBP reporter, mRNA; actives raise or lower the signal. The procedure, abridged:
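Endogenous SREBP activity read as cis-element-driven reporter transcript in transiently transfected HepG2, 24 h post-dosing; quantified via RT-PCR plus capillary electrophoresis of fluorescent fragments. Gain or loss of signal fitted relative to DMSO baseline.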

Assay [16] concerns the target Signal transducer and activator of transcription 3 (Homo sapiens) (UniProt P40763). Nature of the assay: ATG_STAT3_CIS: Attagene CIS-FACTORIAL HepG2 Assay for human Signal Transducer and Activator of Transcription 3 (STAT3) (AID 2282963). The settings on record: HepG2, Attagene cis-factorial STAT3 reporter transcription; actives raise or lower the signal. The procedure, abridged:
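Readout is reporter transcript quantified by RT-PCR and capillary electrophoresis, with 6-FAM primer extension and HpaI digestion. Total RNA is taken 24 h after dosing transiently transfected HepG2 carrying cis-regulated reporter units. Bidirectional fit against DMSO.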

The nature of assay [17]: ATG_TA_CIS: Attagene CIS-FACTORIAL HepG2 Assay for human TA Basal Promoter (AID 2282964). The settings on record: HepG2 Attagene CIS-factorial TA basal promoter reporter; actives raise or lower the signal. In outline:
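Background-control readout: TA basal promoter reporter mRNA, fitted in both directions relative to DMSO. Measured by RT-PCR and capillary electrophoresis 24 hours after treating HepG2 human liver cells transiently carrying multiplexed cis-regulated reporter constructs.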

Assay [18] in a line: ATG_TCF_b_cat_CIS: Attagene CIS-FACTORIAL HepG2 Assay for human T-Cell-Factor with beta-catenin (TCF/b-cat) (AID 2282965). The settings on record: HepG2 TCF/beta-catenin cis-reporter transcription, actives raise or lower the signal. The procedure, abridged:
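Measured: reporter mRNA in HepG2 transiently transfected with cis-promoter reporter units, 24 h after chemical addition. Fitting was bidirectional, DMSO as negative control.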

A short description of assay [19]: ATG_PBREM_CIS: Attagene CIS-FACTORIAL HepG2 Assay for human Phenobarbital-responsive Enhancer Module (PBREM) (AID 2282955). The settings on record: HepG2 PBREM cis-reporter, Attagene multiplexed transcription; actives raise or lower the signal. In outline:
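Fluorescence of labelled reporter cDNA fragments, resolved by capillary electrophoresis, gives mRNA induction in transfected HepG2 cells treated for 24 h; DMSO serves as negative control and baseline.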

Chain of Transcription factor Sp1 (Homo sapiens) (P08047 whole entry, looked up): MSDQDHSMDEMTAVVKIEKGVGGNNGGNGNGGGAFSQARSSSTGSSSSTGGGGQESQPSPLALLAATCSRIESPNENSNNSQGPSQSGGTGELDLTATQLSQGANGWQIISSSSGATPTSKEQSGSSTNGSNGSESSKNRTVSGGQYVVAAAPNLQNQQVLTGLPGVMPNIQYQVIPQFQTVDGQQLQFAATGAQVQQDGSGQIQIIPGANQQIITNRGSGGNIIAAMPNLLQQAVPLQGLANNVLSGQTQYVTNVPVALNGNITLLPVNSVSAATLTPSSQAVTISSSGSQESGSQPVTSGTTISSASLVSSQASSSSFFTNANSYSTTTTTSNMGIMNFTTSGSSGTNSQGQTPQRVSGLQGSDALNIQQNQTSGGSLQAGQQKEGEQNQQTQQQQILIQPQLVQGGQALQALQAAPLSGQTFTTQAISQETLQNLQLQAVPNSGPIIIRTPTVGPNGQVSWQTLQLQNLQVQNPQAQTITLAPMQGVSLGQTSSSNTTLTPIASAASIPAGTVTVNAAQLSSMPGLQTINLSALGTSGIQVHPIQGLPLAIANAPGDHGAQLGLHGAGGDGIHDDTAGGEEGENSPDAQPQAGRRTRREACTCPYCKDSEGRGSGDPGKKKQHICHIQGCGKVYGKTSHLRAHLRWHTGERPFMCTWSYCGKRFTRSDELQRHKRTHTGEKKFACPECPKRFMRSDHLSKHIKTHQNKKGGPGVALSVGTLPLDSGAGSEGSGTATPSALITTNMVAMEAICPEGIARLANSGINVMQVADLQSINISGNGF
Chain of Hepatocyte nuclear factor 6 (Homo sapiens) (Q9UBC0 whole entry, looked up, the tested form may be a part): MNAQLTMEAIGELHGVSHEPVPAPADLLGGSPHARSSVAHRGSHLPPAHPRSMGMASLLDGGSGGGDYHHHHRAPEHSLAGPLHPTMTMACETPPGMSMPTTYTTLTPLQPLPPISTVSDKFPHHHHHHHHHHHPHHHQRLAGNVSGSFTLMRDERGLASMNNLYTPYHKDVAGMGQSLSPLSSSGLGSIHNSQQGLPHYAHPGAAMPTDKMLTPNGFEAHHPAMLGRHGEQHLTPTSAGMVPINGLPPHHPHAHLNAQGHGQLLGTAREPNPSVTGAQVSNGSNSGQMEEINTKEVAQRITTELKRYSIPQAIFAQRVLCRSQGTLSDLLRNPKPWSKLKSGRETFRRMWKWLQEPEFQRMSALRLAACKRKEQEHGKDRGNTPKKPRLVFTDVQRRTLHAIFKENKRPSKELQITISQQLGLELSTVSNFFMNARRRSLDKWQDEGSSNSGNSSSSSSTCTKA
Chain of Heat shock factor protein 1 (Homo sapiens) (Q00613 whole entry, looked up): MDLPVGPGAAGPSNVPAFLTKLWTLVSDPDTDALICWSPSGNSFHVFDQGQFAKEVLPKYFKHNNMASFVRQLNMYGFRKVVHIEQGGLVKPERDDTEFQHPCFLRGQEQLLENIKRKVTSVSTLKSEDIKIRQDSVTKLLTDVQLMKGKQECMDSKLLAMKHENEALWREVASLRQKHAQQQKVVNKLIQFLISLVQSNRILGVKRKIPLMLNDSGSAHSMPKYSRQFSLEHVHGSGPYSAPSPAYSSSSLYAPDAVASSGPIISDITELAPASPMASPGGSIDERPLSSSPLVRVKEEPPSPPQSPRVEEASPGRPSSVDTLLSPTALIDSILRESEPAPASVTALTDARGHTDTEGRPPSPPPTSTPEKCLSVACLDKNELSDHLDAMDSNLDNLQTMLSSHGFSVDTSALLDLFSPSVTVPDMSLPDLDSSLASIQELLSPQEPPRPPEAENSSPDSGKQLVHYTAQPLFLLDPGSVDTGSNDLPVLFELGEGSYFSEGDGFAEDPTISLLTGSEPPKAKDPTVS
Chain of Paired box protein Pax-6 (Homo sapiens) (P26367 whole entry, looked up): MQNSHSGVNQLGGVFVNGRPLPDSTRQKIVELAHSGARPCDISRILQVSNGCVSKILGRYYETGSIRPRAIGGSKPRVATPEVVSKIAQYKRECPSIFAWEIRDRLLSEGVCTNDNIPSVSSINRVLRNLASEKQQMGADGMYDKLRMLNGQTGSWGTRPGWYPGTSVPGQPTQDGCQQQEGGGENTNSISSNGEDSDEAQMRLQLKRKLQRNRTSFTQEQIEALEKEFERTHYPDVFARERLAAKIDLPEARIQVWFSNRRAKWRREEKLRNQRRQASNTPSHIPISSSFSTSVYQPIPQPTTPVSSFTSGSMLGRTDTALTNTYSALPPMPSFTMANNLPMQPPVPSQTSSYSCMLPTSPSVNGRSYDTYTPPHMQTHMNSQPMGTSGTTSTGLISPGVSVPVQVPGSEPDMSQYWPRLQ
Chain of Hypoxia-inducible factor 1-alpha (Homo sapiens) (Q16665 whole entry, looked up): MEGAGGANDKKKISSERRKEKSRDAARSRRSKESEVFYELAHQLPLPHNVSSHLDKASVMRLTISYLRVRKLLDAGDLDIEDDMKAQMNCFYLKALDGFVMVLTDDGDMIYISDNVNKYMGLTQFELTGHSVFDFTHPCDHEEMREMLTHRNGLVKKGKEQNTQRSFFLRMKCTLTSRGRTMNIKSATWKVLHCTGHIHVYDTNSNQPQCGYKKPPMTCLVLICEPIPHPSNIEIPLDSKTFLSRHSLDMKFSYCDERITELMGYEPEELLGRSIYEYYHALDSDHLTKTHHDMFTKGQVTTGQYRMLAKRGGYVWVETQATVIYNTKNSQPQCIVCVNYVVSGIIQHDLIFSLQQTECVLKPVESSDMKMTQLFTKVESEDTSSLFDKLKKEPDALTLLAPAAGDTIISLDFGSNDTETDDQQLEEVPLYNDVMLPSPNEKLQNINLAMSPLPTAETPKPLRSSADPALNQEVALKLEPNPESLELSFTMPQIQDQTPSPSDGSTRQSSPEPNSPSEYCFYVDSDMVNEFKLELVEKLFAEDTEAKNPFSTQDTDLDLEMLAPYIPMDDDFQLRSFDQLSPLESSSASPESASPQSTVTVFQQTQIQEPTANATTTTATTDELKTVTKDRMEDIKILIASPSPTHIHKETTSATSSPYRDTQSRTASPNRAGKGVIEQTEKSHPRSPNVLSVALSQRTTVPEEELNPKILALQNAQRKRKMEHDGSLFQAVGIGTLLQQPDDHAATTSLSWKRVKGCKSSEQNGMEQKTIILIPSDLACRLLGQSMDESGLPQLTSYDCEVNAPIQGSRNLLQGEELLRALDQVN
Chain of Signal transducer and activator of transcription 3 (Homo sapiens) (P40763 whole entry, looked up): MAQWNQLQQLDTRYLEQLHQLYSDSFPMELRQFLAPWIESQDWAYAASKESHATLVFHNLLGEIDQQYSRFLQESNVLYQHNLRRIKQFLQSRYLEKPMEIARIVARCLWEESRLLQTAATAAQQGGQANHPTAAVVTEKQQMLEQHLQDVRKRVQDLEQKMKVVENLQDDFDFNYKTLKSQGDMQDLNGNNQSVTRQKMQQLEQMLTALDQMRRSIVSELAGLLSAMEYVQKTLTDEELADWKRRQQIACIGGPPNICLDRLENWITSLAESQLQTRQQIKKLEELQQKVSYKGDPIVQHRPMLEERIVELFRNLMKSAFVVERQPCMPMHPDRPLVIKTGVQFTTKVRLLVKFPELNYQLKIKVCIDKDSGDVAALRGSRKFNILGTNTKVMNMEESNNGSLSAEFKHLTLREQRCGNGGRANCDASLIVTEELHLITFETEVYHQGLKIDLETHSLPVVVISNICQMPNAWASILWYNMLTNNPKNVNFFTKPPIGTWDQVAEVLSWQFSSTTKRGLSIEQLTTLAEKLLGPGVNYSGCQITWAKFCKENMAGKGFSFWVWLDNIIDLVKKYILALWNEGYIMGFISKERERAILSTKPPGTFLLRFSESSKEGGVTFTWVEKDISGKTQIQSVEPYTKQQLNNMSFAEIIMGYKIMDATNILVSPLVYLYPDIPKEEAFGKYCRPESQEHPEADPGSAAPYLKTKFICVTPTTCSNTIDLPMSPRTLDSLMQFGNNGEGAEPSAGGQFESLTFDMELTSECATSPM

As for `COc1ccc(Nc2ccccc2)c(C)c1`, the outcome in assay [1], in [2], in assay [3], in assay [4], in assay [5] and in assay [6] was inactive. For the same compound, the compound was called inactive in assay [7], in assay [9], in assay [13], in assay [14], in assay [15] and in assay [16]. In addition, the outcome in [17] and in assay [18] was inactive. For the same compound, the half-maximal activity concentration (AC50) in assay [8] was 128 µM (active); in [10], 26.9 µM (active); in [11], 67.2 µM (active); in [12], 51.5 µM (active).
As to `Nc1cc([N+](=O)[O-])ccc1O`, the compound was classed as inactive in assay [1], in assay [2], in [3], in assay [4], in [5] and in assay [6]. Also, the call in assay [7], in assay [8], in assay [19], in assay [9], in assay [10] and in assay [12] was inactive. Besides, the result in assay [13], in assay [14], in assay [15] and in assay [18] was inactive.
With `O=C1CCCCCCCCCCCCCCO1`, the outcome in assay [1], in assay [2], in assay [3], in [4], in assay [5] and in [6] was inactive. Further, the compound was called inactive in [7], in assay [8], in [9], in assay [10], in assay [11] and in assay [12]. The result in assay [13], in [14], in [15], in assay [16], in [17] and in assay [18] was inactive.
In the case of `CC1COc2ccccc2N1C(=O)C(Cl)Cl` (stereo unspecified), the call in assay [1], in assay [3], in assay [4], in assay [5], in assay [6] and in assay [7] was inactive. For the same compound, the outcome in [19], in [11], in assay [12], in [13], in assay [14] and in assay [15] was inactive. Besides, the outcome in [16] and in assay [18] was inactive. In addition, the AC50 in assay [2] was 100 µM (active); in assay [8], 62.1 µM (active); in assay [9] it was 26.7 µM (active); in assay [10] it was 26.6 µM (active).
With `CC(C)(C)NC(N)=O`, the outcome in assay [1], in assay [2], in assay [3], in assay [4], in assay [5] and in [6] was inactive. The result in assay [7], in assay [8], in assay [19], in [9], in assay [10] and in [11] was inactive. The compound was classed as inactive in assay [12], in [13], in assay [14], in assay [15], in assay [16] and in [17]. The compound was classed as inactive in assay [18].
Consider `O=[N+]([O-])c1cc(C(F)(F)F)ccc1Cl`, for which the outcome in [1], in [2], in assay [3], in assay [4], in assay [5] and in [6] was inactive. In addition, the call in [7], in [8], in [19], in assay [9], in assay [12] and in assay [13] was inactive. In addition, the call in assay [14], in [15], in assay [17] and in [18] was inactive. Further, the AC50 in assay [10] is 12.7 µM (active).
As for `CC(O)C(C)O` (stereo unspecified), the compound was called inactive in assay [1], in [2], in assay [3], in assay [4], in assay [5] and in assay [6]. Further, the compound was classed as inactive in assay [7], in assay [8], in assay [9], in assay [10], in [11] and in assay [12]. Further, the call in assay [13], in assay [14], in [15], in assay [16], in assay [17] and in assay [18] was inactive.
For `Cc1cccc(C)c1[N+](=O)[O-]`, the compound was classed as inactive in assay [1], in assay [2], in assay [3], in assay [4], in [5] and in assay [6]. Moreover, the compound was called inactive in [7], in [8], in assay [9], in assay [10], in assay [11] and in assay [12]. For the same compound, the compound was called inactive in assay [13], in assay [14], in [15], in assay [16] and in assay [17].
